For three compounds, outcome and AC50 results are on record in PubChem BioAssay (EPA / NIEHS).

Activity calls are given as the source filed them. Rule for the calls: active = hit-call score of the fitted dose curve at least 0.9, where 1 is the maximum; inactive = score below 0.9.

What all share (conditions): mRNA level, 48 h; actives raise or lower the signal
Read-out in assay [1]: Paternally Expressed 10 (PEG10), PEG10 (gene 23089)
The experiment in a line: LTEA_HepaRG_PEG10: Life Technologies and Expression Analysis (LTEA) Assay for Paternally Expressed 10 (PEG10) using HepaRG (AID 2283520). An outline of the steps: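 Differentiated HepaRG cells, plated 48 h then switched to serum-free induction medium, were exposed in duplicate for 48 h to eight half-log concentrations topping at 100 uM in 0.5% DMSO. PEG10 mRNA was quantified by TaqMan qRT-PCR, normalised to ACTB, GAPDH and POLR2A.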

Read-out in assay [2]: Protein phosphatase 2A (PPP2R4), PTPA (gene 5524)
The experiment in a line: LTEA_HepaRG_PPP2R4: Life Technologies and Expression Analysis (LTEA) Assay for Protein phosphatase 2A (PPP2R4) using HepaRG (AID 2283522). An outline of the steps: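 Differentiated HepaRG cells in serum-free induction medium were exposed in duplicate for 48 h to eight concentrations, top 100 uM with half-log dilutions, in 0.5% DMSO. PPP2R4 mRNA was quantified by TaqMan qRT-PCR, normalized to ACTB, GAPDH and POLR2A.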

Read-out in assay [3]: Phosphatase and tensin (PTEN), PTEN (gene 5728)
The experiment in a line: LTEA_HepaRG_PTEN: Life Technologies and Expression Analysis (LTEA) Assay for Phosphatase and tensin (PTEN) using HepaRG (AID 2283523). An outline of the steps: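 Differentiated human HepaRG cells, plated 48 h then switched to serum-free induction medium, were exposed in duplicate for 48 h to eight half-log concentrations up to 100 uM in 0.5% DMSO. PTEN mRNA measured by TaqMan qRT-PCR, normalized to ACTB/GAPDH/POLR2A, bidirectional fit versus DMSO.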

Read-out in assay [4]: solute carrier (SLC22A1), SLC22A1 (gene 6580)
The experiment in a line: LTEA_HepaRG_SLC22A1: Life Technologies and Expression Analysis (LTEA) Assay for solute carrier (SLC22A1) using HepaRG (AID 2283524). An outline of the steps:
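Human HepaRG cells were plated 48 h, switched to serum-free induction medium, then exposed in duplicate for 48 h to 8-point half-log series from 100 uM in 0.5% DMSO. SLC22A1 mRNA measured by qRT-PCR, normalized to ACTB/GAPDH/POLR2A, fitted bidirectionally versus DMSO.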

Read-out in assay [5]: Pyruvate Dehydrogenase Kinase 4 (PDK4), PDK4 (gene 5166)
The experiment in a line: LTEA_HepaRG_PDK4: Life Technologies and Expression Analysis (LTEA) Assay for Pyruvate Dehydrogenase Kinase 4 (PDK4) using HepaRG (AID 2283525). Put shortly: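 Differentiated human HepaRG cells, pre-cultured 48 h, were exposed in duplicate for 48 h in serum-free induction medium to eight half-log concentrations up to 100 uM in 0.5% DMSO. PDK4 mRNA was quantified by qRT-PCR, normalized to ACTB, GAPDH and POLR2A, bidirectional fitting versus DMSO.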

Read-out in assay [6]: NAD(P)H dehydrogenase [quinone] 1 (NQO1), NQO1 (gene 1728)
The experiment in a line: LTEA_HepaRG_NQO1: Life Technologies and Expression Analysis (LTEA) Assay for NAD(P)H dehydrogenase [quinone] 1 (NQO1) using HepaRG (AID 2283526). Put shortly:
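Differentiated HepaRG cells, plated 48 h and then switched to serum-free induction medium, were exposed in duplicate for 48 h to 8-point half-log concentrations up to 100 uM in 0.5% DMSO. mRNA measured by qRT-PCR, normalized to ACTB, GAPDH, POLR2A; bidirectional fit versus DMSO.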

Read-out in assay [7]: Nuclear factor erythroid 2-related factor 2 (Homo sapiens) (UniProt Q16236)
The experiment in a line: LTEA_HepaRG_NFE2L2: Life Technologies and Expression Analysis (LTEA) Assay for Nuclear factor erythroid 2-related factor 2 (NFE2L2) Transcription Factor using HepaRG (AID 2283527).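 Note: TaqMan qRT-PCR transcript level normalised to ACTB GAPDH and POLR2A housekeeping genes.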 Put shortly: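 Differentiated human HepaRG cells in serum-free induction medium were exposed for 48 h to eight concentrations (top 100 uM, half-log dilutions, 0.5% DMSO), in duplicate. NFE2L2 mRNA was quantified by TaqMan qRT-PCR, normalized to ACTB, GAPDH and POLR2A, with bidirectional fitting versus DMSO.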

Read-out in assay [8]: succinate dehydrogenase complex iron sulfur subunit B (SDHB), SDHB (gene 6390)
The experiment in a line: LTEA_HepaRG_SDHB: Life Technologies and Expression Analysis (LTEA) Assay for succinate dehydrogenase complex iron sulfur subunit B (SDHB) using HepaRG (AID 2283528). Put shortly: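 HepaRG, 48 h exposure, 8-pt half-log series from 100 uM in 0.5% DMSO, duplicates. Readout: SDHB mRNA by Fluidigm qRT-PCR vs housekeeping genes; bidirectional fit relative to DMSO.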

Read-out in assay [9]: solute carrier (SLCO1B1), SLCO1B1 (gene 10599)
The experiment in a line: LTEA_HepaRG_SLCO1B1: Life Technologies and Expression Analysis (LTEA) Assay for solute carrier (SLCO1B1) using HepaRG (AID 2283530). Put shortly: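 SLCO1B1 transcript levels were quantified by TaqMan qRT-PCR using three housekeeping genes for normalization. This followed 48 h chemical exposure (100 uM top, half-log, 8 points, 0.5% DMSO) of HepaRG liver cells, with gain or loss fitted relative to DMSO.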

Read-out in assay [10]: sulfotransferase 2A1 (SULT2A1), SULT2A1 (gene 6822)
The experiment in a line: LTEA_HepaRG_SULT2A1: Life Technologies and Expression Analysis (LTEA) Assay for sulfotransferase 2A1 (SULT2A1) using HepaRG (AID 2283531). An outline of the steps: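 Expression change of SULT2A1, by qRT-PCR with three housekeeping-gene normalization, was scored bidirectionally versus DMSO. Cells: differentiated HepaRG, dosed in duplicate for 48 h across 8 points, highest 100 µM, half-log dilution, 0.5% DMSO.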

Read-out in assay [11]: Transforming Growth Factor (TGFA), TGFA (gene 7039)
The experiment in a line: LTEA_HepaRG_TGFA: Life Technologies and Expression Analysis (LTEA) Assay for Transforming Growth Factor (TGFA) using HepaRG (AID 2283532). Put shortly: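 Differentiated human HepaRG cells, plated 48 h then switched to serum-free induction medium, were exposed in duplicate for 48 h to 8-point half-log series from 100 uM in 0.5% DMSO. TGFA mRNA measured by qRT-PCR, normalized to ACTB/GAPDH/POLR2A, bidirectional fit versus DMSO.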

Read-out in assay [12]: Transforming Growth Factor (TGFB1), TGFB1 (gene 7040)
The experiment in a line: LTEA_HepaRG_TGFB1: Life Technologies and Expression Analysis (LTEA) Assay for Transforming Growth Factor (TGFB1) Transporter using HepaRG (AID 2283533). Put shortly:
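TGFB1 transcript measured by qRT-PCR with normalisation to three housekeeping genes (ACTB, GAPDH, POLR2A); human HepaRG line treated in duplicate for 48 hr with an 8-point series topping at 100 uM, 0.5% DMSO vehicle, bidirectionally fitted.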

Read-out in assay [13]: TIMP1, TIMP1 (gene 7076)
The experiment in a line: LTEA_HepaRG_TIMP1: Life Technologies and Expression Analysis (LTEA) Assay for TIMP1 using HepaRG (AID 2283534). An outline of the steps: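 Bidirectional change in TIMP1 transcript versus 0.5% DMSO, measured by TaqMan qRT-PCR with three housekeeping genes for normalization. HepaRG human liver cells dosed 48 h in duplicate, top concentration 100 uM with half-log dilutions.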

Read-out in assay [14]: Tumor necrosis factor receptor 1 (TNFRSF1A), TNFRSF1A (gene 7132)
The experiment in a line: LTEA_HepaRG_TNFRSF1A: Life Technologies and Expression Analysis (LTEA) Assay for Tumor necrosis factor receptor 1 (TNFRSF1A) using HepaRG (AID 2283535). An outline of the steps: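 mRNA measured by qRT-PCR (TaqMan, Fluidigm arrays) against ACTB/GAPDH/POLR2A housekeepers after 48 h chemical exposure of HepaRG cells. Top concentration 100 uM, half-log 8-point series, duplicates; vehicle 0.5% DMSO, both fit directions.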

Read-out in assay [15]: Thyroid Hormone Responsive (THRSP), THRSP (gene 7069)
The experiment in a line: LTEA_HepaRG_THRSP: Life Technologies and Expression Analysis (LTEA) Assay for Thyroid Hormone Responsive (THRSP) using HepaRG (AID 2283536). Put shortly:
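Differentiated human HepaRG cells were exposed in duplicate for 48 h in serum-free induction medium to eight concentrations (top 100 uM, half-log steps, 0.5% DMSO). Expression was quantified by TaqMan qRT-PCR, normalized to ACTB, GAPDH and POLR2A, with bidirectional fitting against DMSO.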

Read-out in assay [16]: Cellular tumor antigen p53 (Homo sapiens) (UniProt P04637)
The experiment in a line: LTEA_HepaRG_TP53: Life Technologies and Expression Analysis (LTEA) Assay for Tumor Protein P53 (TP53) using HepaRG (AID 2283537). Put shortly:
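HepaRG, 48 h exposure, top 100 uM, half-log 8-point, 0.5% DMSO vehicle, duplicates. Read: TP53 mRNA by TaqMan qRT-PCR, normalised to ACTB/GAPDH/POLR2A; bidirectional fit vs DMSO.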

Read-out in assay [17]: UDP glucuronosyltransferase (UGT1A1), UGT1A1 (gene 54658)
The experiment in a line: LTEA_HepaRG_UGT1A1: Life Technologies and Expression Analysis (LTEA) Assay for UDP glucuronosyltransferase (UGT1A1) using HepaRG (AID 2283538). An outline of the steps: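 Differentiated human HepaRG cells in serum-free induction medium were exposed in duplicate for 48 h to eight half-log concentrations up to 100 uM in 0.5% DMSO. UGT1A1 mRNA was quantified by TaqMan qRT-PCR, normalized to ACTB, GAPDH and POLR2A, and fitted bidirectionally against DMSO.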

Read-out in assay [18]: UDP glucuronosyltransferase (UGT1A6), UGT1A6 (gene 54578)
The experiment in a line: LTEA_HepaRG_UGT1A6: Life Technologies and Expression Analysis (LTEA) Assay for UDP glucuronosyltransferase (UGT1A6) using HepaRG (AID 2283539). Put shortly:
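Expression was quantified by TaqMan qRT-PCR on Fluidigm arrays with ACTB/GAPDH/POLR2A normalization and bidirectional fitting against 0.5% DMSO. HepaRG cells (~100,000/well) were treated in duplicate for 48 h at eight half-log concentrations up to 100 uM in serum-free induction medium.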

Read-out in assay [19]: Nuclear factor NF-kappa-B p105 subunit (Homo sapiens) (UniProt P19838)
The experiment in a line: LTEA_HepaRG_NFKB1: Life Technologies and Expression Analysis (LTEA) Assay for Nuclear Factor Kappa B Subunit 1 (NFKB1) using HepaRG (AID 2283521). An outline of the steps: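 Differentiated human HepaRG cells were exposed for 48 h in serum-free induction medium to eight concentrations (top 100 uM, half-log steps, 0.5% DMSO), in duplicate. NFKB1 mRNA was measured by TaqMan qRT-PCR, normalized to ACTB/GAPDH/POLR2A, and fitted bidirectionally against DMSO.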

Read-out in assay [20]: Signal transducer and activator of transcription 3 (Homo sapiens) (UniProt P40763)
The experiment in a line: LTEA_HepaRG_STAT3: Life Technologies and Expression Analysis (LTEA) Assay for Signal transducer and activator of transcription (STAT3) using HepaRG (AID 2283529). An outline of the steps: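 Differentiated human HepaRG cells in serum-free induction medium were exposed in duplicate for 48 h to eight half-log concentrations up to 100 uM in 0.5% DMSO. STAT3 mRNA was quantified by TaqMan qRT-PCR, normalized to ACTB, GAPDH and POLR2A, and fitted bidirectionally against DMSO.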

Nuclear factor erythroid 2-related factor 2 (Homo sapiens), sequence (Q16236 whole entry, looked up): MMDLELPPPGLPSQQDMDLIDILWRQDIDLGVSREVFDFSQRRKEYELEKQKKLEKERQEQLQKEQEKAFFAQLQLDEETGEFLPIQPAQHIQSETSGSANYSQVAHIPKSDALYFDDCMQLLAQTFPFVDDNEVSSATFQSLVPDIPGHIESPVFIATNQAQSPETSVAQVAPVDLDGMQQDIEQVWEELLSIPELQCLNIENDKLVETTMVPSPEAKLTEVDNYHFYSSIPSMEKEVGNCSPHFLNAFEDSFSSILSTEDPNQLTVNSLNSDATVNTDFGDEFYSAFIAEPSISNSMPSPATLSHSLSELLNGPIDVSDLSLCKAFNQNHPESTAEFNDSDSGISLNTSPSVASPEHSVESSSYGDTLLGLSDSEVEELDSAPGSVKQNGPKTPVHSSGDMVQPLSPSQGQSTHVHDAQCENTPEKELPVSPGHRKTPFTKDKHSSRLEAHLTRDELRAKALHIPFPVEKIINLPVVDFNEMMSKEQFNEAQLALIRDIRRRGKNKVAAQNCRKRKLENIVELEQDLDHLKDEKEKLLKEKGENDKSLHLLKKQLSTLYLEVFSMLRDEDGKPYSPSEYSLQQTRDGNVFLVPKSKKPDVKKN
Cellular tumor antigen p53 (Homo sapiens), sequence (P04637 whole entry, looked up): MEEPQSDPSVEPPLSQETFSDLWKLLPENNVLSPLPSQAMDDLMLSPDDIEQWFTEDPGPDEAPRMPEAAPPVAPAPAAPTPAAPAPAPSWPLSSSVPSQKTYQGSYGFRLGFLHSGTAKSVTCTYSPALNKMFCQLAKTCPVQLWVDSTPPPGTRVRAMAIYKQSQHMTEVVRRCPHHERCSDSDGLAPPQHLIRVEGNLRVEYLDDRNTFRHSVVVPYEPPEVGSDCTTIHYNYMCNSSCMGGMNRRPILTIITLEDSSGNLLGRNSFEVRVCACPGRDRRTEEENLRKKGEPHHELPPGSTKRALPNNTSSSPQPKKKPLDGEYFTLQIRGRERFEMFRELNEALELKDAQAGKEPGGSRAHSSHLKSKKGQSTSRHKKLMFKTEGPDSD
Nuclear factor NF-kappa-B p105 subunit (Homo sapiens), sequence (P19838 whole entry, looked up): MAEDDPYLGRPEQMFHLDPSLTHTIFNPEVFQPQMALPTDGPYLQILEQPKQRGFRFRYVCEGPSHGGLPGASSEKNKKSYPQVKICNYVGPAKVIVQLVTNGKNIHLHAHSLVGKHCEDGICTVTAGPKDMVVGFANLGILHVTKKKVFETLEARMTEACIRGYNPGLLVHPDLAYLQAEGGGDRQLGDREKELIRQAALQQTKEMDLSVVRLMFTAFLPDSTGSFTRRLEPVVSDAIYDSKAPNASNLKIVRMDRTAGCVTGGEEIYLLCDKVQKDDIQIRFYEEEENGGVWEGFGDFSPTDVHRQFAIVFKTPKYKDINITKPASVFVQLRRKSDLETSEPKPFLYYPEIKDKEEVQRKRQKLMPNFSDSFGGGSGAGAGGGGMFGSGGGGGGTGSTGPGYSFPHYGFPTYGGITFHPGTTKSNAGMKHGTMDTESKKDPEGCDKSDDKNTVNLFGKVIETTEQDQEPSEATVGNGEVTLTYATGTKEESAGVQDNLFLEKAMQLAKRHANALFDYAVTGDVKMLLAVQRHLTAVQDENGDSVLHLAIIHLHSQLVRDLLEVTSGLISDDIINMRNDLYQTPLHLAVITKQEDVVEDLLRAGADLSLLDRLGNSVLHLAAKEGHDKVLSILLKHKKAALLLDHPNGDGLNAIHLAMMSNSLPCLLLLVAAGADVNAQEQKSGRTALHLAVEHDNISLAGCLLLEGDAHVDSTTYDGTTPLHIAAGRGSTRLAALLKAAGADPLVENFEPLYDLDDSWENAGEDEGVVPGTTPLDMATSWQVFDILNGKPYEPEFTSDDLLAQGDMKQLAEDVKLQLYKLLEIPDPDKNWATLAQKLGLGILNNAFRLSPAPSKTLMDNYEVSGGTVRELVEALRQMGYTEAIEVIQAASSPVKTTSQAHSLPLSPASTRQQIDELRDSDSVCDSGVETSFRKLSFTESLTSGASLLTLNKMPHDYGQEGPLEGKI
Signal transducer and activator of transcription 3 (Homo sapiens), sequence (P40763 whole entry, looked up): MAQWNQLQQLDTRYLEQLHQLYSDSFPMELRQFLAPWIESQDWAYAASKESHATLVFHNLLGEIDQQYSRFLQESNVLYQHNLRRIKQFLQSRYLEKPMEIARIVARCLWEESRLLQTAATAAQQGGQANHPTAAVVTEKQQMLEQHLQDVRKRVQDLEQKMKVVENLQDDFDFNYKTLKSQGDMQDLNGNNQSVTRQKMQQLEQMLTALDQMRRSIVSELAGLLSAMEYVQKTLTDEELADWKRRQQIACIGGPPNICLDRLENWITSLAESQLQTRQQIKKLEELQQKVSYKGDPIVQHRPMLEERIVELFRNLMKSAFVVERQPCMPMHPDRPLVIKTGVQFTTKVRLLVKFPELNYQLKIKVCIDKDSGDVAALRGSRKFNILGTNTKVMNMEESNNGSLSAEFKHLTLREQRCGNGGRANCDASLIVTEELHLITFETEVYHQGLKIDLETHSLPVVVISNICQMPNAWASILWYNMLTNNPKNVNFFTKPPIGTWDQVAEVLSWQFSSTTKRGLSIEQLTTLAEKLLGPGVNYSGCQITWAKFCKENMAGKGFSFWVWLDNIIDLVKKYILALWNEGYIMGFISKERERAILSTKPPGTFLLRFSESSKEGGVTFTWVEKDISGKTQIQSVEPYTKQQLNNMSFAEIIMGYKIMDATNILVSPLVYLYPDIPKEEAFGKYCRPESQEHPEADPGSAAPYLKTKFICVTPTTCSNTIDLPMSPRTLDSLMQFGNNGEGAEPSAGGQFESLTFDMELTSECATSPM

On to `O=C1O[C@H]([C@@H](O)CO)C(O)=C1O`, for which the result in [1], in assay [2], in [3], in assay [4], in [5] and in assay [6] was inactive. Moreover, the result in assay [7], in assay [8], in assay [9], in assay [10], in [11] and in [12] was inactive. Also, the compound was called inactive in [13], in assay [14], in assay [15], in assay [16], in assay [17] and in assay [18].

Take `CCCCOC(=O)CC(CC(=O)OCCCC)(OC(C)=O)C(=O)OCCCC`: the compound was called inactive in assay [1], in assay [19], in assay [2], in assay [3], in [4] and in assay [7]. Further, the outcome in [8], in assay [20], in assay [9], in assay [10], in assay [11] and in assay [12] was inactive. For the same compound, the result in assay [13], in assay [14], in assay [15], in assay [16], in assay [17] and in [18] was inactive.

As to `C[C@]12CC[C@@H]3c4ccc(O)cc4CC[C@H]3[C@@H]1CC[C@H]2O`, the AC50 in assay [1] was 50 µM (active); in assay [4], 71.1 µM (active); in [9], 77.5 µM (active); in assay [10], 6.71 µM (active); in assay [12], 50 µM (active); in assay [17], 2.42 µM (active). Besides, the call in assay [2], in assay [3], in assay [7], in [8], in assay [11] and in assay [13] was inactive. Also, the call in assay [14], in assay [15], in assay [16] and in [18] was inactive.
